Assay results taken from PubChem BioAssay (EPA / NIEHS).
Active and inactive are the calls of the source. How the source made its calls: active means hit-call score of the fitted dose curve at least 0.9, where 1 is the maximum; inactive means score below 0.9.

Assay: ATG_PBREM_CIS: Attagene CIS-FACTORIAL HepG2 Assay for human Phenobarbital-responsive Enhancer Module (PBREM) (AID 2282955)
Details: HepG2 PBREM cis-reporter, Attagene multiplexed transcription; actives raise or lower the signal
Protocol: ATG_CIS is a cell-based, multiplexed-readout assay that uses HepG2, a human liver cell line, with measurements taken at 24 hours after chemical dosing in a 24-well plate.ATG_PBREM_CIS is one of 52 assay component(s) measured or calculated from the ATG_CIS assay. It is designed to make measurements of mRNA induction, a form of inducible reporter, as detected with fluorescence intensity signals by Reverse transcription polymerase chain reaction (RT-PCR) and Capillary electrophoresis technology.Data from the assay component ATG_PBREM_CIS was analyzed into 1 assay endpoint. This assay endpoint, ATG_PBREM_CIS, was analyzed with bidirectional fitting relative to DMSO as the negative control and baseline of activity. Using a type of inducible reporter, measures of mRNA for gain or loss-of-signal activity can be used to understand the reporter gene at the transcription factor-level as they relate to the gene NR1I3. Furthermore, this assay endpoint can be referred to as a primary readout, because this assay has produced multiple assay endpoints where this one serves a reporter gene function. To generalize the intended target to other relatable targets, this assay endpoint is annotated to the nuclear receptor intended target family, where the subfamily is non-steroidal.
Human liver HepG2 cells are transiently transfected with multiple reporter transcription units (MRTUs) in 6-well plates using FuGene 6 reagent (Roche; 3 ml FuGene/1 mg DNA). The MRTU constructs are regulated by a cis-regulating element (promoter). […] A major difference between the CIS and TRANS system is that in CIS activities of endogenous TFs are measured, whereas the TRANS assay evaluates changes in activities of exogenous, chimeric NR-Gal4 proteins. […] At the end of 24 hour incubation, total RNA was isolated using TriZol reagent (Invitrogen). The isolated RNA is then reverse-transcribed using oligo(dT) primer and Mo-MLV reverse transcriptase (Invitrogen) with DNAse I (Ambion) treatment for 30 min. The one-tenth of the produced cDNA was amplified by PCR using Taq DNA polymerase (Invitrogen) and two reporter sequence-specific primers. The PCR products were fluorescently labeled by primer extension with 6-arboxyfluorescein (6-FAM) 5'-labeled reporter sequence-specific primer (2 min at 95 C, 20 s at 68 C and 10 min at 72 C) and these products were digested with 5U of HpaI (New England Biolabs) for 2h at 37 C. The fragments were purified using Qiaquick PCR columns (Qiagen), analyzed on an ABI 3130xL genetic analyzer (Applied Biosystems) with peak positions identified by using a set of X-rhodamine (ROX)-labeled MapMarker1000 molecular weight standards (BioVentures). The raw capillary electrophoresis data was processed using Attagraph software (Attagene).

Q: Which outcome does the source give for `O=CCc1ccccc1` here?
A: Its outcome is “inactive”.

Q: For `CCCC(C)=O`, which outcome is on record?
A: Its outcome is “inactive”.

Q: With `O=C(CS)OCCOC(=O)CS` as the molecule, how does the outcome read?
A: The outcome was “inactive”.

Q: With `CC1(C)C(=O)N(Cl)C(=O)N1Br` as the molecule, how does the outcome read?
A: The outcome was “inactive”.

Q: With `Nc1c(Cl)cc(Cl)cc1[N+](=O)[O-]` as the molecule, how does the outcome read?
A: The outcome was “inactive”.

Q: Which outcome does the source give for `ON=C1CCCCC1` here?
A: Its outcome is “inactive”.

Q: For `O=C1c2ccccc2C(=O)c2c(O)ccc(O)c21`, which outcome is on record?
A: Its outcome is “inactive”.

Q: With `C=CC(=O)OCCC#N` as the molecule, how does the outcome read?
A: The outcome was “inactive”.

Q: With `CCC(C)c1cc([N+](=O)[O-])cc([N+](=O)[O-])c1OC(=O)OC(C)C` (stereo not given) as the molecule, how does the outcome read?
A: The outcome was “inactive”.

Q: For `CCCCCCOC(=O)CCC`, which outcome is on record?
A: The outcome was “inactive”.

Q: For `CCOC(=O)c1ccc(N)cc1`, which outcome is on record?
A: The outcome was “inactive”.

Q: For `CCCCCC(C)=O`, which outcome is on record?
A: The outcome was “inactive”.

Q: For `COc1ccc(N=Nc2cc(C)c(N=Nc3ccc(S(=O)(=O)O)cc3)cc2OC)cc1`, which outcome is on record?
A: Its outcome is “inactive”.

Q: For `C/C=C(\C)C(=O)OCCc1ccccc1`, which outcome is on record?
A: The outcome was “inactive”.

Q: For `O=C(O)CNc1ccccc1`, which outcome is on record?
A: The outcome was “inactive”.

Q: With `CN(c1nccc(=O)[nH]1)C1CCN(c2nc3ccccc3n2Cc2ccc(F)cc2)CC1` as the molecule, how does the outcome read?
A: Its outcome is “inactive”.

Q: For `CC(C=O)Cc1ccc(C(C)(C)C)cc1` (stereo not given), which outcome is on record?
A: Its outcome is “inactive”.

Q: For `COc1cc([C@@H]2c3cc4c(cc3[C@@H](O[C@@H]3O[C@@H]5CO[C@@H](C)O[C@H]5[C@H](O)[C@H]3O)[C@H]3COC(=O)[C@H]23)OCO4)cc(OC)c1O`, which outcome is on record?
A: Its outcome is “inactive”.

Q: Which outcome does the source give for `Cc1ccc(OC(=O)c2ccccc2O)cc1` here?
A: Its outcome is “inactive”.

Q: Which outcome does the source give for `CS(=O)(=O)c1ccc(Cl)cc1` here?
A: The outcome was “inactive”.

Q: With `CCCCCCCCCCCCN1CCCCCC1=O` as the molecule, how does the AC50 read?
A: Its AC50 is 9.68 µM (active).

Q: Which outcome does the source give for `CCCC(O)C(O)CO` (stereo not given) here?
A: Its outcome is “inactive”.

Q: Which outcome does the source give for `Nc1ccc2cc(S(=O)(=O)O)cc(O)c2c1N=Nc1ccccc1C(F)(F)F` here?
A: Its outcome is “inactive”.

Q: For `N[C@@H](Cc1cc(I)c(Oc2cc(I)c(O)c(I)c2)c(I)c1)C(=O)O`, which AC50 is on record?
A: Its AC50 is 11.2 µM (active).

Q: For `c1ccc(CCc2ccccc2)cc1`, which outcome is on record?
A: Its outcome is “inactive”.

Q: Which outcome does the source give for `CCc1cc(C(C)(C)C)c(O)c(C(C)(C)C)c1` here?
A: Its outcome is “inactive”.

Q: Which outcome does the source give for `CCCCCCCCCCCCCC(=O)OCC(O)CO` (stereo not given) here?
A: Its outcome is “inactive”.

Q: Which outcome does the source give for `CN(C)CCOc1ccc(/C(=C(/CCCl)c2ccccc2)c2ccccc2)cc1` here?
A: The outcome was “inactive”.

Q: For `COC(=O)c1cccnc1`, which outcome is on record?
A: Its outcome is “inactive”.

Q: Which outcome does the source give for `CC(C)(C)C1=CC(=O)C(C(C)(C)C)=CC1=O` here?
A: The outcome was “inactive”.

Q: For `C=C1C[C@]23C[C@@]1(O)CC[C@H]2[C@@]12C=C[C@H](O)[C@@](C)(C(=O)O1)[C@H]2[C@@H]3C(=O)O`, which outcome is on record?
A: Its outcome is “inactive”.

Q: For `COC(=O)Nc1ccc(Cl)c(Cl)c1`, which outcome is on record?
A: Its outcome is “inactive”.

Q: Which outcome does the source give for `CC(C)(C)OC(=O)c1ccc(O)cc1` here?
A: The outcome was “inactive”.

Q: For `CCc1ccc(O)c(OC)c1`, which outcome is on record?
A: The outcome was “inactive”.

Q: For `COC(=O)c1ccc([N+](=O)[O-])cc1`, which outcome is on record?
A: Its outcome is “inactive”.

Q: With `CSc1c(Cl)c(Cl)c(Cl)c(Cl)c1Cl` as the molecule, how does the outcome read?
A: Its outcome is “inactive”.

Q: With `CN1C(=O)c2ccccc2C1=O` as the molecule, how does the outcome read?
A: The outcome was “inactive”.

Q: Which outcome does the source give for `C1=CC2C3C=CC(C3)C2C1` (stereo not given) here?
A: Its outcome is “inactive”.

Q: With `O=C(c1ccccc1)C(O)c1ccccc1` (stereo not given) as the molecule, how does the outcome read?
A: The outcome was “inactive”.

Q: With `CC1=C(Br)C(=O)C(Br)=C/C1=C(/c1ccccc1S(=O)(=O)O)c1cc(Br)c(O)c(Br)c1C` as the molecule, how does the outcome read?
A: Its outcome is “inactive”.
